Measurements taken from ChEMBL document CHEMBL3433997, “St. Jude Leishmania screening dataset” (2016).

These compounds were tested against Hexose transporter 1 (Plasmodium falciparum) (UniProt O97467) (assay: ST_JUDE_LEISH: Cytotoxicity at 2uM final concentration against transgenic Leishmania Mexicana promastigotes LmPfHT that are glucose transport deficient and complemented with the Plasmodium falciparum hexose transporter. Activity is measured by DNA content using SYBR green in vitro).
Assay type: functional

SMILES | inhibition [%]
Cc1cc(=O)[nH]c(-n2nc(C)cc2NC(=O)CC(c2ccccc2)c2ccccc2)n1 | 23.1
Cc1ccccc1Nc1nc(NCCc2ccccc2)nc2ccccc12 | 37.4
C=CCc1cc(SC)ccc1Oc1ccc(N)cc1 | 2.06
CN1CCC(Oc2ccc(CN3CC[C@H](NC(=O)c4ccc(Cl)c(Cl)c4)C3)c3ccccc23)C1 (stereo not given in full) | 4.41
COc1c(CN2CCOCC2)cccc1-c1cc2c(-c3ccc(C(=O)O)c(C(C)C)c3)ccnc2[nH]1 | 3.17
COc1ccc2ncc(F)c([C@@H](O)CN3CCC(NCc4cc5c(cn4)OCCO5)CC3)c2c1 | 2.79
CCOC(=O)c1ccc(NC(=O)N[C@@H](Cc2ccccc2)C(=O)NC2CCN(Cc3ccc(O)c(OC)c3)C2)cc1 (stereo not given in full) | -1.29
Brc1cc(Br)c2c(c1)C(NCCCNc1nc3ncccc3[nH]1)CCN2 (stereo not given) | 78.5
Cc1cc(Nc2ccc(Cl)c(Cl)c2)n2nc(C)nc2n1 | -1.26
Cc1[nH]c(C)c(Cc2ccc(Oc3ccc(OC(F)(F)F)cc3)cc2)c(=O)c1Br | -0.95
O=C(Nc1cccc(CN2CCCN(Cc3ccc(O)cc3)CC2)c1)c1cc2ccccc2o1 | 2.02
Oc1ccc(CCCc2cc(Oc3c(I)cc(CCc4ncc[nH]4)cc3I)ccc2O)cc1 | -0.28
COCCn1c(-c2nc(-c3ccc(F)cc3)cnc2N)nc2ccccc21 | -2.08
CC(C)(C)CCN1CCC(CNC(=O)c2cc(-c3cccc(C(F)(F)F)c3)cs2)C1 (stereo not given) | 2.95
Cc1cc(N[C@@H](Cc2ccccc2)C(=O)NC2CCCC2)nc(Nc2ccccc2)n1 | 7.28
CCNc1cc(C(=O)N[C@@H](Cc2ccccc2)[C@H](O)CNCc2ccc3c(c2)OCCO3)cc(N2CCCCS2(=O)=O)c1 | 1.25
O=C(Nc1ccc(-c2cccc(-c3nc4cc(C(F)(F)F)ccc4[nH]3)c2)cc1)c1cccnc1 | 0.06
CCCc1cn2c3c(cc(C(=O)N[C@@H](Cc4ccccc4)[C@H](O)CNC4CCOCC4)cc13)N(C)S(=O)(=O)CC2 | 1.26
CCc1cn2c3c(cc(C(=O)N[C@@H](Cc4ccccc4)[C@H](O)CNC4CCCCC4)cc13)N(C)S(=O)(=O)C2 | 2.23
NS(=O)(=O)c1cccc(N/C=C2\C(=O)Nc3ccc(S(=O)(=O)Cc4c(Cl)cccc4Cl)cc32)c1 | 0.57
CCCCCN1CCCN(Cc2cccc(NC(=O)c3ccc(Cl)c(Cl)c3)c2)CC1 | 0.02
O=C(/C=C/c1ccc(Cl)c(Cl)c1)NCCCCCCN1CCN(C(=O)Nc2ccc(C(F)(F)F)cc2)CC1 | 3.11
CC(=NNC(=N)N)c1ccc2c(ccc3ccccc32)c1 | 1.59
CC(=O)C1=NN(c2ccc(Cl)cc2)C(c2cccs2)N1c1ccccc1 (stereo not given) | 0.36
Cc1cc(C2CCN(CCCCNC(=O)c3ccc(-c4ccc(C(F)(F)F)cc4)cc3)CC2)c(C)cc1OCCO | 5.28

The compounds below were run against Glucose transporter (Leishmania mexicana) (UniProt O61059) (assay: ST_JUDE_LEISH: Cytotoxicity at 2uM final concentration against transgenic Leishmania Mexicana promastigotes LmGT2 that are glucose transport deficient and complemented with the L. Mexicana glucose transporter 2. Activity is measured by DNA content using SYBR green in vitro).
Assay type: functional

SMILES | inhibition [%]
Cc1ccc(F)c(NC(=O)c2c(-c3c(F)cccc3Cl)noc2C)c1 | 1.42
CC1=NN(c2ccc(C)c(C)c2)C(=O)C1=NNc1cccc(-c2cccc(NC(=O)OC(C)(C)C)c2)c1O | 0.04
CC(C)(C)c1ccc(-c2ccccc2CNC(=O)c2cccc(O)c2)cc1 | 7.1
O=C(Nc1ccncc1)Nc1ccc2c(c1)CCN(C1CCC1)CC2 | 11
CCN(CC)CCOc1ccc(N(Cc2ccc(C(C)(C)C)cc2)C(=O)c2ccc(Cc3ccccc3)cc2)cc1OC | 13.1
COc1ccc2nccc(N3CCC(CCNCc4cc5c(cn4)OCCO5)CC3)c2n1 | 1.72
c1cncc(CN2CCCN(c3ccc4c(c3)CCN(Cc3ccc(-c5ncc[nH]5)cc3)CC4)CC2)c1 | 2.25
Cc1ccc(CNC(=N)NC(=O)c2nc(Cl)c(NCc3ccc(Cl)cc3)nc2N)c(C)c1 | 1.11
CC(C)C[C@H](Nc1ccnc(NCC2CCCCC2)n1)C(=O)Nc1ccccc1 | 3.2
O=[N+]([O-])c1cccc(CNCC2CCN(Cc3ccc(Cl)c(Cl)c3)CC2)c1 | 12.9
Cc1cc(C(=O)NCc2ccc(-c3c(C)noc3C)cc2)n(-c2ccccc2)n1 | 3.34
CCn1c(C=Cc2cc(Br)ccc2O)nc2ccccc2c1=O | 0.51
COc1ccccc1-c1csc(C(=O)NCC2CCN(Cc3ccc(C(C)C)cc3)C2)c1 (stereo not given) | -1.65
COc1ccc2nccc([C@@H](O)CN3CCC(NCc4cc5ccccn5n4)CC3)c2c1 | 4.75
Cc1cccc2nc(-c3ccc(-c4cccc(NC(=O)Nc5ccc(F)c(F)c5F)c4)cc3)[nH]c12 | 0.59
Cc1cc(=O)[nH]c(-n2nc(C)cc2NC(=O)CC(c2ccccc2)c2ccccc2)n1 | -1.63
Cc1ccccc1Nc1nc(NCCc2ccccc2)nc2ccccc12 | 18.3
C=CCc1cc(SC)ccc1Oc1ccc(N)cc1 | 1.08
CN1CCC(Oc2ccc(CN3CC[C@H](NC(=O)c4ccc(Cl)c(Cl)c4)C3)c3ccccc23)C1 (stereo not given in full) | 3.37
COc1c(CN2CCOCC2)cccc1-c1cc2c(-c3ccc(C(=O)O)c(C(C)C)c3)ccnc2[nH]1 | 3.15

SMILES | inhibition [%]
COc1ccc2ncc(F)c([C@@H](O)CN3CCC(NCc4cc5c(cn4)OCCO5)CC3)c2c1 | 3.93
CCOC(=O)c1ccc(NC(=O)N[C@@H](Cc2ccccc2)C(=O)NC2CCN(Cc3ccc(O)c(OC)c3)C2)cc1 (stereo not given in full) | 3.01
Brc1cc(Br)c2c(c1)C(NCCCNc1nc3ncccc3[nH]1)CCN2 (stereo not given) | 73.5
Cc1cc(Nc2ccc(Cl)c(Cl)c2)n2nc(C)nc2n1 | 0.04
Cc1[nH]c(C)c(Cc2ccc(Oc3ccc(OC(F)(F)F)cc3)cc2)c(=O)c1Br | -3.03
O=C(Nc1cccc(CN2CCCN(Cc3ccc(O)cc3)CC2)c1)c1cc2ccccc2o1 | 1.62
Oc1ccc(CCCc2cc(Oc3c(I)cc(CCc4ncc[nH]4)cc3I)ccc2O)cc1 | -1.55
COCCn1c(-c2nc(-c3ccc(F)cc3)cnc2N)nc2ccccc21 | -0.94
CC(C)(C)CCN1CCC(CNC(=O)c2cc(-c3cccc(C(F)(F)F)c3)cs2)C1 (stereo not given) | -0.8
Cc1cc(N[C@@H](Cc2ccccc2)C(=O)NC2CCCC2)nc(Nc2ccccc2)n1 | 2
CCNc1cc(C(=O)N[C@@H](Cc2ccccc2)[C@H](O)CNCc2ccc3c(c2)OCCO3)cc(N2CCCCS2(=O)=O)c1 | 1.57
O=C(Nc1ccc(-c2cccc(-c3nc4cc(C(F)(F)F)ccc4[nH]3)c2)cc1)c1cccnc1 | -1.11
CCCc1cn2c3c(cc(C(=O)N[C@@H](Cc4ccccc4)[C@H](O)CNC4CCOCC4)cc13)N(C)S(=O)(=O)CC2 | -0.3
CCc1cn2c3c(cc(C(=O)N[C@@H](Cc4ccccc4)[C@H](O)CNC4CCCCC4)cc13)N(C)S(=O)(=O)C2 | 2.69
NS(=O)(=O)c1cccc(N/C=C2\C(=O)Nc3ccc(S(=O)(=O)Cc4c(Cl)cccc4Cl)cc32)c1 | 3.06
CCCCCN1CCCN(Cc2cccc(NC(=O)c3ccc(Cl)c(Cl)c3)c2)CC1 | 2.58
O=C(/C=C/c1ccc(Cl)c(Cl)c1)NCCCCCCN1CCN(C(=O)Nc2ccc(C(F)(F)F)cc2)CC1 | 3.19
CC(=NNC(=N)N)c1ccc2c(ccc3ccccc32)c1 | 0.58
CC(=O)C1=NN(c2ccc(Cl)cc2)C(c2cccs2)N1c1ccccc1 (stereo not given) | 0.54
Cc1cc(C2CCN(CCCCNC(=O)c3ccc(-c4ccc(C(F)(F)F)cc4)cc3)CC2)c(C)cc1OCCO | 2.63
